Data as given in PubChem BioAssay AID1159580 (chemical genetic matrix, 2015).
Where “and” joins values, the source holds several entries; their conditions need not be identical. Equal values may be shown once. The campaign covered roughly 5,500 compounds. About 2,000 (36%) were called active. Inconclusive results (about 18%) are left out. No stated cut-off is given here; in the data, active means normalized growth mostly below about 0.91 (no sharp cut-off); inconclusive means no clear call, values can overlap the other calls; inactive means mostly above about 0.92. This is one part of the list.

Assay: chemical genetic growth profiling, strain panel (AID 1159580);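 further: tested at 20 µM; growth read once vehicle control cultures reached saturation at 30 °C; 1 = growth at the plate median or of vehicle wells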
Conditions: S. cerevisiae deletion strains, growth OD

Measured: normalized growth

COc1ccc(OC)c(C(O)C(C)N)c1 (stereo not given)
inactive: locus YAL013W, strain DEP1, stronger effect = lower value 1.02 and 1.01 | locus YAL021C, strain ccr4, stronger effect = lower value 1 | locus YAL026C, strain drs2, stronger effect = lower value 0.993 | locus YAL030W, strain snc1, stronger effect = lower value 0.998 | locus YAL040C, strain CLN3, stronger effect = lower value 0.977 | locus YBL061C, strain skt5, stronger effect = lower value 0.996 | locus YBR009C, strain hhf1, stronger effect = lower value 1.01 | locus YBR021W, strain FUR4, stronger effect = lower value 1.01 | locus YBR023C, strain chs3, stronger effect = lower value 0.998 | locus YBR171W, strain sec66, stronger effect = lower value 0.991 | locus YBR229C, strain ROT2, stronger effect = lower value 1.02 | locus YBR231C, strain swc5, stronger effect = lower value 0.977 | locus YBR279W, strain paf1, stronger effect = lower value 1 | locus YCL011C, strain gbp2, stronger effect = lower value 1.01 | locus YCL016C, strain dcc1, stronger effect = lower value 1.01 | locus YCL029C, strain bik1, stronger effect = lower value 0.99 | locus YCL061C, strain MRC1 (second series), stronger effect = lower value 1.02 | locus YCL061C, strain MRC1, stronger effect = lower value 0.99 | locus YCL069W, strain vba3, stronger effect = lower value 1 | locus YCR088W, strain abp1, stronger effect = lower value 0.998 | locus YDL005C, strain med2, stronger effect = lower value 0.994 | locus YDL035C, strain GPR1, stronger effect = lower value 1.01 | locus YDL040C, strain nat1, stronger effect = lower value 0.996 | locus YDL074C, strain BRE1, stronger effect = lower value 1.05 | locus YDL101C, strain DUN1, stronger effect = lower value 1.03 | locus YDL134C, strain PPH21, stronger effect = lower value 1.03 | locus YDL185W, strain tfp1, stronger effect = lower value 0.988 | locus YDL192W, strain arf1, stronger effect = lower value 0.99 | locus YDR001C, strain nth1, stronger effect = lower value 0.99 | locus YDR069C, strain doa4, stronger effect = lower value 0.999 | locus YDR101C, strain arx1, stronger effect = lower value 0.981 | locus YDR137W, strain rgp1, stronger effect = lower value 1.03 | locus YDR150W, strain NUM1, stronger effect = lower value 1.02 | locus YDR159W, strain sac3, stronger effect = lower value 1.01 | locus YDR162C, strain NBP2, stronger effect = lower value 1.05 | locus YDR195W, strain ref2 0.948 | locus YDR297W, strain sur2, stronger effect = lower value 0.998 | locus YDR318W, strain mcm21, stronger effect = lower value 0.977 | locus YDR334W, strain swr1, stronger effect = lower value 0.993 | locus YDR335W, strain msn5, stronger effect = lower value 0.997 | locus YDR363W, strain ESC2, stronger effect = lower value 1.03 | locus YDR388W, stronger effect = lower value 0.977 | locus YDR392W, strain spt3, stronger effect = lower value 1.01 | locus YDR502C, strain sam2, stronger effect = lower value 1 | locus YEL003W, strain gim4, stronger effect = lower value 1 | locus YEL037C, strain rad23, stronger effect = lower value 0.991 | locus YEL061C, strain CIN8 (second series), stronger effect = lower value 0.983 | locus YEL061C, strain CIN8, stronger effect = lower value 1.01 | locus YER002W, strain NOP16, stronger effect = lower value 0.993 | locus YER015W, strain faa2, stronger effect = lower value 0.99 | locus YER016W, strain bim1, stronger effect = lower value 0.998 | locus YER110C, stronger effect = lower value 0.981 | locus YER111C, strain swi4, stronger effect = lower value 1 | locus YER155C, strain BEM2 (second series), stronger effect = lower value 0.988 | locus YER155C, strain BEM2, stronger effect = lower value 1.01 | locus YER167W, strain BCK2, stronger effect = lower value 1.01 | locus YFR010W, strain ubp6, stronger effect = lower value 0.99 | locus YGL078C, strain dbp3, stronger effect = lower value 0.997 | locus YGL086W, strain mad1, stronger effect = lower value 0.983 | locus YGL167C, strain pmr1, stronger effect = lower value 0.998 | locus YGL173C, strain kem1, stronger effect = lower value 0.991 | locus YGL227W, strain vid30, stronger effect = lower value 0.991 | locus YGL240W, strain doc1, stronger effect = lower value 0.981 | locus YGL248W, strain PDE1, stronger effect = lower value 1.03 | locus YGL253W, strain hxk2, stronger effect = lower value 0.998 | locus YGR078C, strain PAC10, stronger effect = lower value 1.04 | locus YGR135W, strain pre9, stronger effect = lower value 1.03 | locus YGR229C, strain SMI1, stronger effect = lower value 1.03 | locus YGR252W, strain gcn5, stronger effect = lower value 0.947 | locus YHR013C, strain ard1, stronger effect = lower value 0.99 | locus YHR027C, strain rpn1, stronger effect = lower value 1 | locus YHR030C, strain SLT2, stronger effect = lower value 1 and 1.03 | locus YHR079C, strain IRE1 (second series), stronger effect = lower value 0.988 | locus YHR079C, strain IRE1, stronger effect = lower value 1.05 | locus YHR094C, strain hxt1, stronger effect = lower value 0.99 | locus YHR129C, strain ARP1, stronger effect = lower value 1.01 | locus YHR142W, strain chs7, stronger effect = lower value 1.01 | locus YHR200W, strain rpn10, stronger effect = lower value 0.993 | locus YIL066C, strain RNR3, stronger effect = lower value 1.01 | locus YIL073C, strain SPO22, stronger effect = lower value 1 | locus YIL125W, strain kgd1, stronger effect = lower value 0.995 | locus YIR030C, strain dcg1, stronger effect = lower value 0.988 | locus YJL092W, strain hpr5, stronger effect = lower value 0.997 | locus YJL095W, strain BCK1 (second series), stronger effect = lower value 0.997 | locus YJL095W, strain BCK1, stronger effect = lower value 1.04 and 1.03 | locus YJL115W, strain asf1, stronger effect = lower value 0.99 | locus YJL129C, strain trk1, stronger effect = lower value 0.997 | locus YJL134W, strain LCB3, stronger effect = lower value 1.01 | locus YJL154C, strain vps35, stronger effect = lower value 0.998 | locus YJL164C, strain tpk1, stronger effect = lower value 1.01 | locus YJL166W, strain qcr8, stronger effect = lower value 0.974 | locus YJL168C, strain set2, stronger effect = lower value 0.989 | locus YJL187C, strain SWE1 (second series), stronger effect = lower value 1.02 | locus YJL187C, strain SWE1, stronger effect = lower value 1 | locus YJR043C, strain POL32, stronger effect = lower value 0.977
